# Rows were chosen to be rich in hits. Some 19% of all compounds tested hit in one or more screens of this group.
# Shiga inhibitor = inhibitors of Shiga toxin in Vero cells; Vero cells, Shiga toxin protein synthesis inhibition reporter; inhibition, % at 38.7 µM; 290,000 compounds, 9.2% hits; AID 2315; in the data active = inhibition mostly above about 28%, no sharp cut-off; inactive = mostly below about 43%; note: 0% is about no effect
# Cycloheximide cs = affects cycloheximide protein synthesis inhibition readout, counter-screen | cell reporter, cycloheximide protein synthesis inhibition counterscreen | max response, % | 300,000 compounds, 12% hits; in the data active = max response mostly above about 13%, no sharp cut-off; inactive = mostly below about 14%; note: read at 38.3 µM for the half of the compounds with a filed dose; 0% is about no effect
# Pf growth 96h = P. falciparum growth inhibition at 96 hour, primary screen for plastid delayed-death inhibitors; 320,000 compounds, 6.9% hits; AID 504834; P. falciparum luciferase reporter growth, 96 h; Potency, µM (doses to about 28.7 µM), without a hit: at the highest dose activity change, negative = inhibition, actives largely listed as inhibitors; note: potency is the fitted concentration of half-maximal effect; % is set by controls: 0 for no effect and ±100 for the full control effect
#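 Cell-based qHTS: luciferase-tagged P. falciparum in erythrocytes (2% hematocrit, 0.05% parasitemia final) incubated with compounds for 96 hours, 37 C, 5% CO2; luciferase detection reagent then added and luminescence measured.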
# Pf growth 48h = P. falciparum growth inhibition at 48 hours (one generation). P. falciparum luciferase growth in erythrocytes, 48 h. Potency, µM (series often up to 28.7 µM), inactives show at the highest dose activity change, negative = inhibition, hits mostly inhibitors. 310,000 compounds, 5.9% hits; note: potency is the fitted concentration of half-maximal effect; % is set by controls: 0 for no effect and ±100 for the full control effect
#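 Read-out is firefly luciferase luminescence from an integrated reporter in P. falciparum, so falling signal marks reduced parasite growth. Infected erythrocytes were at 2% hematocrit and 0.1% parasitemia (final) in Albumax-supplemented RPMI 1640.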
# LASV entry inh = Lassa virus entry inhibition; Lassa virus pseudotype entry inhibition, cell reporter; Potency, µM (series often up to 37.9 µM), inactives show top-dose activity change, negative = inhibition, most hits filed as inhibitors; 300,000 compounds, 1.2% hits; AID 540256; calls by dose curve; tested in HEK293 cells; note: potency is the fitted concentration of half-maximal effect; % is set by controls: 0 for no effect and ±100 for the full control effect; nearly all actives have a fitted effect of over 50% in size
# Marburg entry inh = Marburg virus entry inhibition; Marburg virus pseudotyped entry inhibition, cell reporter; Potency, µM (titrated, usually from 37.8 µM), for inactives: at the top dose activity change, negative = inhibition, most hits filed as inhibitors; 300,000 compounds, 1.8% hits; AID 540276; calls by dose curve; tested in HEK293 cells; note: potency is the fitted concentration of half-maximal effect; % is set by controls: 0 for no effect and ±100 for the full control effect
# Numbers without * were called inactive; ? = inconclusive; nt = no result shown; [ ] = another dose, or the depositor's remark. Unless noted, calls come from the whole dose curve; as a rule, active = well fitted inhibition curve with a large enough effect; inconclusive = small, poorly fitted or top-dose-only effect, or another doubt; inactive = no such curve, though single readings can be large or run the other way.
SMILES,Shiga inhibitor,Cycloheximide cs,Pf growth 96h,Pf growth 48h,LASV entry inh,Marburg entry inh
Cc1ccc(CSc2ccc(-c3ccc4c(c3)OCO4)nn2)cc1,22,11,38%,21%,?,6%
NS(=O)(=O)c1ccc(Nc2nc(-c3ccc(O)cc3O)cs2)cc1,-16,-2,30%,nt,-23%,?
Cn1cc(CNC(=O)C2CCC(=O)N(Cc3cccc(C(F)(F)F)c3)C2)cn1 (centres undefined),-5,4,24%,0%,3%,13%
COc1cccc(-n2c(C)c3c(OC)cccc(=O)c3c2C)c1,-18,8,?,4.1µM*,0%,45%[46.1 µM]
Cc1ccc(NC(=O)Nc2ccccc2OCc2cc(=O)n3ccccc3n2)c(Cl)c1,nt,nt,nt,nt,0%[46.1 µM],nt
CCC(=O)NNC(=O)CCC(=O)Nc1cccc(Cl)c1C,-13,-1,-23%,17%,-1%,11%[46.1 µM]
Cc1ccc([N+](=O)[O-])cc1S(=O)(=O)Nc1ccccn1,-11,-1,4%,14%,0%[46.1 µM],12%[46.1 µM]
CCOc1ccc(NC(=O)CCNS(=O)(=O)c2cccs2)cc1,38,12,2%,nt,3%[46.1 µM],?
COc1ccccc1N1CCN(C(=O)c2ccc(S(=O)(=O)N3CCCCCC3)cc2)CC1,-18,-1,nt,?,1%,-26%
Cn1c(CN2CCCC(C(=O)c3ccc4c(c3)OCO4)C2)nc2ccccc21 (centres undefined),1,5,9.3µM*,?,1%[46.1 µM],?
CN(C)[C@@H]1C(=O)C(C(N)=O)=C(O)[C@]2(O)C(=O)C3=C(O)c4c(O)ccc(Cl)c4[C@](C)(O)[C@H]3C[C@@H]12,nt,nt,?,-15%[12.8 µM],nt,nt
CCN(CC)C(=O)C(Sc1nnnn1-c1ccc(O)cc1)c1ccccc1 (centres undefined),-2,-3,?,?,?,-12%
Cc1nn(-c2ccccc2)cc1/C=N/NC(N)=S,40*,13,?,?,9%,-8%
CC(CN1CCOCC1)C(=O)c1ccccc1 (centres undefined),1,6,33%,nt,14%,3%
Cc1ccc2c(C(=O)N3CCN(c4ccccc4)CC3)cc(-c3cccnc3)nc2c1C,-5,-4,-16%,2.3µM*,?,?
COc1cc(NC(=O)c2cccs2)c(OC)cc1NC(=O)Nc1ccc(F)cc1,1,-1,40%,6%,-12%[46.1 µM],1%[46.1 µM]
Cc1ccc(/C=C/C(O)=C2/C(=O)N(C)C3(C)CC2c2ccccc2O3)cc1 (centres undefined),-11,2,12%,12µM*,-12%,?
NC(=O)c1ccccc1NC(=O)Nc1ccc(F)c(Cl)c1,56*,42*,?,25%,5%,?
CCC1CCCCN1C(=O)C(=O)c1cn(CC(=O)N(CC)CC)c2ccccc12 (centres undefined),-9,9,10µM*,-17%,24%[46.1 µM],1%[46.1 µM]
c1ccc(-c2nc(NCc3cccnc3)c3ccccc3n2)cc1,-2,-2,?,?,-1%,?
CC(C)(C)c1ccc(C(=O)NC2CCN(Cc3ccccc3)CC2)cc1,-8,-4,3.3µM*,?,nt,nt
COc1cc(-c2noc(CSc3nc(-c4ccc(F)cc4)cc(=O)[nH]3)n2)cc(OC)c1OC,nt,nt,nt,nt,1%[46.1 µM],nt
CCCCCC(=O)Nc1ccc(-c2csc(C)n2)cc1,77*,46*,0%,62%,15%,-2%
COP(=O)(OC)C(Nc1ccccc1)c1ccccc1 (centres undefined),-8,0,17µM*,10%,nt,nt
Cc1ccc(C)c(N2CCN(S(=O)(=O)c3ccc4c(c3)NC(=O)CO4)CC2)c1,-6,-11,13µM*,-10%,nt,nt
SMILES,Shiga inhibitor,Cycloheximide cs,Pf growth 96h,Pf growth 48h,LASV entry inh,Marburg entry inh
COc1ccccc1C(CNC(=O)c1ccc(-c2ccccc2Cl)o1)N1CCCC1 (centres undefined),nt,nt,10µM*,15µM*,?,?
Cc1cccc(Oc2ccccc2NC(=O)CN2C(=O)NC3(CCCC3)C2=O)c1,nt,nt,26%,?,2%,-5%[46.1 µM]
CN(C)c1ccc(N2C(=NC(=O)COc3ccccc3)SC3CS(=O)(=O)CC32)cc1 (centres undefined),46*,25*,?,3%,nt,nt
Cc1cccc(N2CCN(C(=O)c3ccc(NS(=O)(=O)c4ccc5[nH]c(=O)[nH]c5c4)cc3)CC2)c1C,-3,1,8.3µM*,?,-24%,-15%
CCCCn1c(=O)c(C(=O)NCc2ccccc2Cl)c(O)c2ccccc21,nt,-1,?,?,nt,nt
Cc1ccc(S(=O)(=O)NC(C)C(=O)N2CCOCCOCCOCC2)cc1 (centres undefined),-10,2,30%,47%,-7%,?
COCCN(C(=O)COC(=O)c1c(NC(C)=O)sc(C)c1C)c1c(N)n(Cc2ccccc2)c(=O)[nH]c1=O,nt,nt,10µM*,?,-9%,-10%
CN(Cc1nccn1C)C(=O)CCc1nnc(CCC2CCCCC2)o1,44,8,-1%,-3%,7%,27%[46.1 µM]
Cc1ccc(N2C(=O)c3ccccc3C2O)nc1 (centres undefined),0,7,?,24%,3.7µM*,2.1µM*
CCOc1ccc(NC(=O)COc2ccc(N3CC(C(N)=O)CC3=O)cc2)cc1 (centres undefined),nt,nt,nt,nt,-7%,1%[46.1 µM]
COn1c(-c2ccc(C)cc2)nc2ncccc21,30,21*,-14%,-1%,9%[46.1 µM],-2%[46.1 µM]
[Li+],nt,nt,nt,nt,3%,9%
O=C(N/N=C/c1ccco1)C1(O)c2ccccc2-c2ccccc21,-1,-2,47%,80%,nt,nt
CC[n+]1c(/C=C/N(C)c2ccccc2)n(-c2ccccc2)c2ccc(-c3nc4ccccc4s3)cc21,-27,-14,16%,0%,2.5µM*,?
CC1(C)OC(=O)C(=NNc2ccc(O)cc2)C(=O)O1,42,13*,47%,59%,3%,?
Nc1ccc(C(=O)OCC2=NC3C=c4ccccc4=CC3=N2)cc1 (centres undefined),nt,nt,nt,nt,nt,1.6µM*
COc1ccc(OC)c(-n2c(-c3cccc(O)c3)n[nH]c2=S)c1,-10,0,-5%,0.74µM*,7%,-17%
O=C(OCc1nc2ccccc2s1)c1cccc(S(=O)(=O)N2CCOCC2)c1,108*,37*,76%,114%,?,17%
Cc1ccc(C)c(Cn2nnc3c(=O)[nH]c(C4CCN(C(=O)c5cccs5)CC4)nc32)c1,3,-4,-23%,nt,?,?
